Measured values taken from PubChem BioAssay (NCI).
Compounds without any hit were thinned out: in the full panel of roughly 79,000, 15% have a hit. No stated cut-off is given here; in the data, active means growth inhibition above about 70%; inactive means the rest.

Key:
[1] = NCI Yeast Anticancer Drug Screen. Data for the rad50 strain (AID 155);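 further: 0% = growth of vehicle-only cultures of the same strain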; details: S. cerevisiae rad50 strain growth inhibition; at 50.0 µM; hits give high values
Method in brief: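 Inhibition values express reduced yeast growth in compound-treated cultures relative to vehicle-treated controls.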

[2] = NCI Yeast Anticancer Drug Screen. Data for the mec2-1 strain (AID 157); details: S. cerevisiae mec2-1 strain, at 50.0 µM, hits give high values
Method in brief: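 Yeast mec2-1 mutant treated with compound. Readout: growth inhibition vs vehicle controls.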

[3] = NCI Yeast Anticancer Drug Screen. Data for the sgs1 mgt1 strain (AID 161);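 further: 0% = growth of cultures given vehicle only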; details: S. cerevisiae sgs1 mgt1 strain, at 50.0 µM, hits give high values
Method in brief: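 Genetically altered yeast, compound exposure, growth inhibition relative to vehicle.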

[4] = NCI Yeast Anticancer Drug Screen. Data for the cln2 rad14 strain (AID 165);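 further: 0% = growth equal to vehicle treated cultures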; details: S. cerevisiae cln2 rad14 strain, at 50.0 µM, hits give high values
Method in brief: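 cln2 rad14 yeast strain; compound exposure; growth inhibition read vs vehicle controls.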

[5] = NCI Yeast Anticancer Drug Screen. Data for the bub3 strain (AID 167); details: S. cerevisiae bub3 mutant strain, at 50.0 µM, hits give high values
Method in brief: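 Steps: expose the mutant yeast strain to compound; grow alongside vehicle-treated cultures; measure growth; express inhibition against the vehicle cultures.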

[6] = NCI Yeast Anticancer Drug Screen. Data for the mlh1 rad18 strain (AID 175); details: S. cerevisiae mlh1 rad18 strain growth inhibition; at 50.0 µM; hits give high values
Method in brief: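 Yeast w/ defined DNA-repair lesions; compound exposure; growth vs vehicle controls → % inhibition.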

Measured: growth inhibition

CN(C)CCNc1ccc2nnn3c4ccccc4c(=O)c1c23
inactive: [1] 32.5% | [2] 7.45% | [3] 11.2% | [4] 29.7% | [5] 3% | [6] 25.5%

COC(=O)/C=C1\CCC(C)O1 (configuration not stated)
inactive: [1] -1.35% | [2] -26.6% | [3] -27.7% | [4] 8% | [5] -19.2% | [6] 16%

Cc1ccc(CNC(=O)C2CCCCC2C(=O)O)cc1 (configuration not stated)
inactive: [1] 6.65% | [2] 21.7% | [3] 6.95% | [4] 10.4% | [5] 27.9% | [6] -16.1%

Cc1c([O-])[n+]2cccc3ccn(c1=O)c32
inactive: [1] -28.7% | [2] -13.6% | [3] -16.7% | [4] -11.1% | [5] -2.4% | [6] 12.1%

CCO/C=C1/N=C(c2ccc(OC)c(OC)c2)OC1=O
inactive: [1] -6.3% | [2] 5.6% | [3] 18.6% | [4] -67.8% | [5] -7.2% | [6] 12.2%

COc1ccc2c(c1)N(S(=O)(=O)c1ccc(C)cc1)C[C@@H]1c3cc(O)c(OCc4ccccc4)cc3O[C@H]21
inactive: [1] -8.95% | [2] 7.9% | [3] -7.8% | [4] -6.8% | [5] 2.4% | [6] 15.6%

COc1cc(Br)cc(OC)c1Oc1cc(OC)c(OC)c(OC)c1Br
inactive: [1] 45.8% | [2] 12.4% | [3] 36% | [4] 2.4% | [5] 10.8% | [6] 24.9%

Cc1cn(C2CC(NO)C(CO[Si](C)(C)C(C)(C)C)O2)c(=O)[nH]c1=O (configuration not stated)
inactive: [1] -3.75% | [2] -0.25% | [3] -3.45% | [4] -3.9% | [5] -30.4% | [6] -35.7%

CC(=O)Nc1ccc([N+](=O)[O-])cc1
inactive: [1] 30.9% | [2] -0.75% | [3] -5.3% | [4] 5.55% | [5] 14.7% | [6] 1%

C=CCOC(=O)c1c(Cl)c(Cl)c(Cl)c(Cl)c1C(=O)O
inactive: [1] 18.4% | [2] 7.85% | [3] 29.1% | [4] 25.9% | [5] 14.1% | [6] 23.9%

CN(C)CC1CCc2c(n(C)c3ccccc23)C1=O (configuration not stated)
inactive: [1] -2.55% | [2] -2.85% | [3] 5.2% | [4] -51.8% | [5] -4.35% | [6] 10.6%

O=C(O)c1c2ccccc2nc2ccccc12
inactive: [1] -17.6% | [2] -17.9% | [3] -17.9% | [4] -34.5% | [5] 15.2% | [6] 57%

O=C(O)CCSSCCC(=O)O
inactive: [1] 7.25% | [2] 6.5% | [3] 10.8% | [4] -1.65% | [5] -4.1% | [6] 10.8%

O=C(N/N=C\c1cccc2c([N+](=O)[O-])cccc12)Nc1ccccc1
inactive: [1] -30.6% | [2] -0.45% | [3] -21.9% | [4] 2.6% | [5] -16.6% | [6] -31.6%

COc1ccc(C(=O)C(C(=O)C(=O)NCCCNC(=O)C(=O)C(C(=O)c2ccc(OC)cc2)c2ccc(OC)cc2)c2ccc(OC)cc2)cc1 (configuration not stated)
inactive: [1] -11.9% | [2] -25.6% | [3] -7.1% | [4] 13.8% | [5] -9.25% | [6] -10.7%

COC(=O)C1C2CC3C(C2=O)C31 (configuration not stated)
inactive: [1] 6.45% | [2] -4.7% | [3] 4.45% | [4] 21.1% | [5] 20.4% | [6] 6.85%

CCOP(=O)(OCC)C(Cc1cn(S(=O)(=O)c2ccc(C)cc2)cn1)C(=O)O (configuration not stated)
inactive: [1] -14.2% | [2] 12.5% | [3] 5.9% | [4] 16.2% | [5] 21.4% | [6] -17.4%

Nc1ccc(Cl)cc1[N+](=O)[O-]
inactive: [1] 4.85% | [2] -3.75% | [3] 12.2% | [4] 25.1% | [5] -3.9% | [6] 15.8%

c1ccc(CCn2c(-c3ccccn3)nc3ccccc32)nc1
inactive: [1] 13.2% | [2] -4.25% | [3] 18.1% | [4] -24.5% | [5] 15.5% | [6] 7.95%

C#[N+]CCOP(=O)(OCC1OC(n2cc(C)c(=O)[nH]c2=O)CC1N=[N+]=[N-])O[C@H]1CC[C@@]2(C)C(=CC[C@H]3[C@@H]4CC[C@H](C(C)CCCC(C)C)[C@@]4(C)CC[C@@H]32)C1 (some centres not stated)
inactive: [1] -18.8% | [2] -30.1% | [3] -24.6% | [4] 3.05% | [5] -0.35% | [6] -17.4%

O=[n+]1ccn([O-])c2cc(Cl)ccc21
inactive: [1] 13.6% | [2] 13.2% | [3] 10.2% | [4] -16.2% | [5] -5.1% | [6] 9.85%

Cc1ccccc1C1OC(=O)c2ccccc21 (configuration not stated)
inactive: [1] 17.7% | [2] -8.85% | [3] 4.45% | [4] 4.2% | [5] 15.2% | [6] 27.6%

Nc1ccc(C(=O)O)c(O)c1.Nc1ccc(C(=O)O)c(O)c1.[Cu]
inactive: [1] -13.4% | [2] 2.4% | [3] -20.3% | [4] 3.6% | [5] -1.95% | [6] -5.05%

Cc1cc(=O)[nH]c(/N=C(/N)N(C)C)n1
inactive: [1] 4.15% | [2] -10.8% | [3] 3% | [4] 11.4% | [5] 8.2% | [6] 5.05%

CC(=O)Nc1cccc(Cc2ccccc2)c1
inactive: [1] 14.3% | [2] -14.4% | [3] 1.05% | [4] -67.2% | [5] -6.3% | [6] -4.6%

COCn1ccnc1C(=O)c1ccccc1
inactive: [1] -11.4% | [2] -13.8% | [3] -9.65% | [4] -27.1% | [5] -7.25% | [6] -5.15%

CCOC(=O)CCN1C(=O)C(=O)N(c2ccc(OC)cc2)C1=S
inactive: [1] -7% | [2] -6.6% | [3] 3.75% | [4] -57.1% | [5] 5% | [6] -5.6%

N#Cc1cnc(SCC(=O)O)nc1N
inactive: [1] -27.2% | [2] -39.6% | [3] -15.5% | [4] 8.8% | [5] -36.2% | [6] -13.4%

CCOC(=O)C(c1ccc(C)cc1)C(Cl)(Cl)Cl (configuration not stated)
inactive: [1] 2.45% | [2] -9.55% | [3] 3.85% | [4] -1.05% | [5] -11.5% | [6] 26.4%

Cc1cc(NC(=O)C(=O)CC(=O)c2cccnc2)no1
inactive: [1] -59% | [2] -1.8% | [3] -8.2% | [4] -52.1% | [5] -6.2% | [6] -4.15%

CCOC(=O)C1CN(CCc2ccccc2)CCC1=O (configuration not stated)
inactive: [1] 30.9% | [2] -8.65% | [3] 32.1% | [4] 16.5% | [5] 42.8% | [6] 31.8%

CCCCCCCCCCCCCCCCCC(=O)OCC1CO1 (configuration not stated)
inactive: [1] 23.2% | [2] 10.3% | [3] 21.6% | [4] 13.2% | [5] 18.9% | [6] 21.1%

CC(F)(F)C(F)(F)C(=O)CC(=O)C(F)(F)F.CC(F)(F)C(F)(F)C(=O)CC(=O)C(F)(F)F.[Cu]
inactive: [1] -9.15% | [2] -20.4% | [3] -9.75% | [4] -72% | [5] 1.95% | [6] -43.6%

OC1c2ccccc2CC1Br (configuration not stated)
inactive: [1] -4.8% | [2] -3.8% | [3] -9.25% | [4] -25.4% | [5] 7.65% | [6] -8.15%

CC(C)(Nc1nc2c(ncn2C2OC(CO)C(O)C2O)c(=O)[nH]1)P(=O)(O)O (configuration not stated)
inactive: [1] 4.4% | [2] -0.4% | [3] 17% | [4] 11.1% | [5] -5.4% | [6] 2.9%

COc1ccc(-c2onc(-c3ccc([N+](=O)[O-])cc3)c2C2=NCCCN2)cc1
inactive: [1] 0.45% | [2] -6.65% | [3] -10.3% | [4] 12.7% | [5] -1.95% | [6] -20.3%

Cc1ccc(C)c(NC(=O)Nc2cccc(Cl)c2)c1
inactive: [1] -6.1% | [2] 21.2% | [3] -5.85% | [4] -4.95% | [5] 9.4% | [6] -7.65%
